Test results reported in PubChem BioAssay (EPA / NIEHS).
Where “and” joins values, the source holds several entries; their conditions need not be identical. Equal values may be shown once. A structure can be active in one record and inactive in another. Calls of active or inactive are those of the source. The calls were made as follows: active = hit-call score of the fitted dose curve at least 0.9, where 1 is the maximum; inactive = score below 0.9.

These compounds were tested against Aryl hydrocarbon receptor (Homo sapiens) (UniProt P35869) (assay: ATG_Ahr_CIS: Attagene CIS-FACTORIAL HepG2 Assay for human Aryl Hydrocarbon Receptor (Ahr) (AID 2282930)). Conditions: HepG2 AhR cis-factorial reporter transcription; actives raise or lower the signal.
Aryl hydrocarbon receptor (Homo sapiens), sequence (P35869 whole entry, looked up): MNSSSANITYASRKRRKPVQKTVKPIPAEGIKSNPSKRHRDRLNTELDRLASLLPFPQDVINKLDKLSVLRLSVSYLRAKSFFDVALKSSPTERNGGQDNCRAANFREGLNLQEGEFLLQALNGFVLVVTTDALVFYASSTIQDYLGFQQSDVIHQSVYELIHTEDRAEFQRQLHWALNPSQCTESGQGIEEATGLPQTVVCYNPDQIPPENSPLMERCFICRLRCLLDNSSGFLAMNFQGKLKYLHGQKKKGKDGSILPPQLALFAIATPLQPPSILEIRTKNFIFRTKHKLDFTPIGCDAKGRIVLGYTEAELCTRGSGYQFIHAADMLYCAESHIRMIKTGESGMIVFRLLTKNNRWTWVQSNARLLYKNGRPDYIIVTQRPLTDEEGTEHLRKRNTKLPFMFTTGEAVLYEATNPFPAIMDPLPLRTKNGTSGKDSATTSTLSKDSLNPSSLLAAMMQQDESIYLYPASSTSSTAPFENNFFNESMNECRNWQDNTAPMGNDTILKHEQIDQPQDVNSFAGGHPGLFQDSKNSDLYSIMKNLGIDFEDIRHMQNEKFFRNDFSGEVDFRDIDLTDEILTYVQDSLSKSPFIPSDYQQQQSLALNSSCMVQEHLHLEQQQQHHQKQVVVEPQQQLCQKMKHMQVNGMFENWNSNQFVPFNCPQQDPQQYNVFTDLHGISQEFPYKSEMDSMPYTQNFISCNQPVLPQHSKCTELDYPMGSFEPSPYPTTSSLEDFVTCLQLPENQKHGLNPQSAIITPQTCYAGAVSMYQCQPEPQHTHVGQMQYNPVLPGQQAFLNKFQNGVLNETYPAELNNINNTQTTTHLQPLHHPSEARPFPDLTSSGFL
Description: ATG_CIS is a cell-based, multiplexed-readout assay that uses HepG2, a human liver cell line, with measurements taken at 24 hours after chemical dosing in a 24-well plate.ATG_Ahr_CIS is one of 52 assay component(s) measured or calculated from the ATG_CIS assay. It is designed to make measurements of mRNA induction, a form of inducible reporter, as detected with fluorescence intensity signals by Reverse transcription polymerase chain reaction (RT-PCR) and Capillary electrophoresis technology.Data from the assay component ATG_Ahr_CIS was analyzed into 1 assay endpoint. This assay endpoint, ATG_Ahr_CIS, was analyzed with bidirectional fitting relative to DMSO as the negative control and baseline of activity. Using a type of inducible reporter, measures of mRNA for gain or loss-of-signal activity can be used to understand the reporter gene at the transcription factor-level as they relate to the gene AHR. Furthermore, this assay endpoint can be referred to as a primary readout, because this assay has produced multiple assay endpoints where this one serves a reporter gene function. To generalize the intended target to other relatable targets, this assay endpoint is annotated to the dna binding intended target family, where the subfamily is basic helix-loop-helix protein.
Human liver HepG2 cells are transiently transfected with multiple reporter transcription units (MRTUs) in 6-well plates using FuGene 6 reagent (Roche; 3 ml FuGene/1 mg DNA). The MRTU constructs are regulated by a cis-regulating element (promoter). […] A major difference between the CIS and TRANS system is that in CIS activities of endogenous TFs are measured, whereas the TRANS assay evaluates changes in activities of exogenous, chimeric NR-Gal4 proteins. […] At the end of 24 hour incubation, total RNA was isolated using TriZol reagent (Invitrogen). The isolated RNA is then reverse-transcribed using oligo(dT) primer and Mo-MLV reverse transcriptase (Invitrogen) with DNAse I (Ambion) treatment for 30 min. The one-tenth of the produced cDNA was amplified by PCR using Taq DNA polymerase (Invitrogen) and two reporter sequence-specific primers. The PCR products were fluorescently labeled by primer extension with 6-arboxyfluorescein (6-FAM) 5'-labeled reporter sequence-specific primer (2 min at 95 C, 20 s at 68 C and 10 min at 72 C) and these products were digested with 5U of HpaI (New England Biolabs) for 2h at 37 C. […] The raw capillary electrophoresis data was processed using Attagraph software (Attagene).

Question: Which outcome does the source give for `CCCCOC(=O)CCCCC(=O)OCCCC` here?
Answer: The outcome was “inactive”.

Question: With `Cc1occc(=O)c1O` as the compound, how does the outcome read?
Answer: The outcome was “inactive”.

Question: `CCN(CC)CCOc1ccc(C(=C(Cl)c2ccccc2)c2ccccc2)cc1` was tested. Which AC50 did it give?
Answer: Its AC50 is 9.35 µM (active).

Question: What about the outcome of the same compound?
Answer: The outcome was “inactive”.

Question: How did the outcome turn out when `CCC(C)N(C)C(=O)c1cc2ccccc2c(-c2ccccc2Cl)n1` (stereo not given) was run?
Answer: The outcome was “inactive”.

Question: Which outcome does the source give for `O=C(N[C@@H](c1ccccc1)[C@@H]1CCCCN1)c1cccc(C(F)(F)F)c1Cl` here?
Answer: Its outcome is “inactive”.

Question: Which outcome does the source give for `O=C(O)c1cccnc1` here?
Answer: Its outcome is “inactive”.

Question: With `O=C(NS(=O)(=O)/C=C/c1cccs1)c1ccc(F)cc1Br` as the compound, how does the outcome read?
Answer: The outcome was “inactive”.

Question: With `CCCCCCCCCCCCCCCCO` as the compound, how does the outcome read?
Answer: The outcome was “inactive”.

Question: `O=Cc1ccccc1C=O` was tested. Which outcome did it give?
Answer: The outcome was “inactive”.

Question: `COC(=O)[C@H]1[C@H]2C[C@@H]3c4[nH]c5cc(OC)ccc5c4CCN3C[C@H]2C[C@@H](OC(=O)c2cc(OC)c(OC)c(OC)c2)[C@@H]1OC` was tested. Which AC50 did it give?
Answer: Its AC50 is 12.5 µM (active).

Question: How did the outcome turn out when `NC=O` was run?
Answer: The outcome was “inactive”.

Question: `CC1(C)C(=O)NC(=O)N1CO` was tested. Which outcome did it give?
Answer: Its outcome is “inactive”.

Question: For `CCCC(=O)O`, which outcome is on record?
Answer: Its outcome is “inactive”.

Question: For `CCCCCCCCCC[N+](C)(C)[O-]`, which outcome is on record?
Answer: The outcome was “inactive”.

Question: Which AC50 does the source give for `c1ccc2occc2c1` here?
Answer: Its AC50 is 21.7 µM (active).

Question: With `CC(N)=O` as the compound, how does the outcome read?
Answer: The outcome was “inactive”.

Question: What about the AC50 of the same compound?
Answer: Its AC50 is 29 µM (active).

Question: Which outcome does the source give for `NCCOCCOCCN` here?
Answer: The outcome was “inactive”.

Question: For `CN(C)CCCN(C)CCCN(C)C`, which outcome is on record?
Answer: Its outcome is “inactive”.

Question: Which outcome does the source give for `OCC(CO)n1cnc(-c2ccc(F)cc2)c1-c1ccnc(Oc2ccccc2)n1` here?
Answer: Its outcome is “inactive”.

Question: How did the outcome turn out when `Cc1cc(SC2=C(O)C[C@@](CCc3ccc(N)cc3)(C(C)C)OC2=O)c(C(C)(C)C)cc1CO` was run?
Answer: Its outcome is “inactive”.

Question: What does the source list for `CC(=O)O[C@]1(C(C)=O)CC[C@H]2[C@@H]3C=C(Cl)C4=CC(=O)[C@@H]5C[C@@H]5[C@]4(C)[C@H]3CC[C@@]21C`?
Answer: AC50: 150 µM (active) and 158 µM (active); outcome: inactive

Question: Which outcome does the source give for `CCCCCCCC(=O)OC` here?
Answer: Its outcome is “inactive”.

Question: `CO[C@@H]1COCC[C@@H]1N[C@@H]1CC[C@@](C(=O)N2CCc3ncc(C(F)(F)F)cc3C2)(C(C)C)C1` was tested. Which outcome did it give?
Answer: Its outcome is “inactive”.

Question: `CC(=O)OC1CC(C)OC(C)O1` (stereo not given) was tested. Which outcome did it give?
Answer: The outcome was “inactive”.

Question: With `CC(=O)OCC(COC(C)=O)OC(C)=O` as the compound, how does the outcome read?
Answer: The outcome was “inactive”.

Question: For `CC(=O)S[C@H](C(=O)N[C@H]1Cc2ccccc2[C@H]2CCC[C@@H](C(=O)O)N2C1=O)C(C)C`, which outcome is on record?
Answer: The outcome was “inactive”.

Question: `O=C(Oc1ccccc1)c1cccc(C(=O)Oc2ccccc2)c1` was tested. Which outcome did it give?
Answer: The outcome was “inactive”.

Question: For `CS(=O)(=O)c1ccc([C@@H](C[C@H]2CCC(=O)C2)C(=O)Nc2cnccn2)cc1Cl`, which outcome is on record?
Answer: The outcome was “inactive”.

Question: `CCCCCCC(CCCCCCCCCCC(=O)OCC(COC(C)=O)OC(C)=O)OC(C)=O` (stereo not given) was tested. Which outcome did it give?
Answer: The outcome was “inactive”.

Question: How did the outcome turn out when `O=NO` was run?
Answer: Its outcome is “inactive”.

Question: Which AC50 does the source give for `O=C1NC(=O)C(c2ccccc2)(c2ccccc2)N1` here?
Answer: The AC50 was 59.3 µM (active).

Question: For `Cc1cn([C@H]2C=C[C@@H](CO)O2)c(=O)[nH]c1=O`, which outcome is on record?
Answer: The outcome was “inactive”.

Question: With `C/C=C/C=C/C(=O)O` as the compound, how does the outcome read?
Answer: The outcome was “inactive”.

Question: With `O=C1c2c(O)cccc2Cc2cccc(O)c21` as the compound, how does the AC50 read?
Answer: The AC50 was 61.7 µM (active).

Question: `C=CCCCCCCCCCCCC` was tested. Which outcome did it give?
Answer: Its outcome is “inactive”.

Question: How did the outcome turn out when `Cn1cnc2c1c(=O)[nH]c(=O)n2C` was run?
Answer: The outcome was “inactive”.

Question: How did the outcome turn out when `CCCC[C@H]1CN(CC2CCOCC2)C(=O)OC12CCN(C1(C)CCN(C(=O)c3c(C)ncnc3C)CC1)CC2` was run?
Answer: The outcome was “inactive”.
